Out of some 98,000 compounds screened, about 4,900 (5%) were called active. What follows is part of a selection rich in actives, with near analogues and random picks from the rest. Unmarked numbers belong to inactive results. No stated cut-off is given here; in the data, active means inhibition above about 30%; inactive means the rest.
experiment: yeast control strain growth suppression – counter-screen for post-Golgi transport modulator project, primary screen (AID 738); details: efflux-deficient yeast background strain, growth absorbance A615, 16 h; at 10 µM; stronger effect = higher value

Row | SMILES | inhibition
1 | CC(=O)c1cccc(NC(=O)Nc2ccc(C)cc2)c1 | 0.29%
2 | CCOc1ccc2nc(NCCNS(=O)(=O)c3ccccc3)c(C#N)cc2c1 | -2.23%
3 | O=C(CSc1nnnn1-c1ccc2c(c1)CCC2)Nc1ccc2c(c1)OCCO2 | 39.2% (active)
4 | CCn1cc(C(=O)N2CCN(Cc3ccc4c(c3)OCO4)CC2)c2cc(OC)c(OC)cc2c1=O | -2.75%
5 | COc1ccc2[nH]c3ccc(OC)cc3c2c1 | 8.06%
6 | COC(=O)C1=C(C)Nc2ncnn2C1c1cccnc1 (configuration not stated) | 15%
7 | O=S(=O)(c1cccc2nonc12)N1CCN(c2cccc(Cl)c2)CC1 | -0.91%
8 | CC(C)CNC(=S)NNC(=O)c1ccccc1OC(F)F | 9.35%
9 | C=CCOc1c2ccc(C(=O)N(CC)c3ccc(OC)cc3)cc2nn1C | 7.7%
10 | Clc1ccccc1-c1cc(COc2ccc3ccccc3c2)no1 | 1.75%
11 | O=S(=O)(c1ccccc1)N(CC(O)CN1CCCCC1)c1ccccc1 (configuration not stated) | -1.97%
12 | Cc1cccc(NC(=O)c2ccc3ccccc3n2)n1 | 12.6%
13 | CCCOc1ccc(C2c3c(oc4cc(C)c(C)cc4c3=O)C(=O)N2CCCN2CCOCC2)cc1 (configuration not stated) | 42.7% (active)
14 | CSCc1cc(N2CCOCC2)nc(SCc2ccc(Cl)cc2Cl)n1 | 7.94%
15 | Cn1nc(C(F)(F)F)c(C(=O)Nc2cccc(C(F)(F)F)c2)c1SCc1ccc(Cl)cc1 | 9.33%
16 | CCOc1c2ccc(C(=O)NC3CCCc4ccccc43)cc2nn1CC (configuration not stated) | -2.36%
17 | Cc1ccc(C(=O)OC2=CC(=O)CC(C)(C)C2)cc1 | -1.57%
18 | Cc1ccc(S(=O)(=O)N2CCC(C(=O)NCC3CCCO3)CC2)cc1 (configuration not stated) | 11.9%
19 | O=C1N(Cc2ccc3c(c2)OCO3)c2ccccc2C1(O)c1c[nH]c2ccccc12 (configuration not stated) | 38.7% (active)
20 | O=C(/C=C/c1ccccc1)c1ccoc1 | 17.6%
21 | C=CCNC(=O)c1cc2nc(C3CC3)cc(C(F)F)n2n1 | 11%
22 | Cc1cc2c(c(=O)n1C)C(C(C)C)C(C#N)=C(N)O2 (configuration not stated) | -3.4%
23 | COc1ccc2c(c1)SC(C)CC2=O (configuration not stated) | -5.53%

Row | SMILES | inhibition
24 | COc1ccc(C2CC(c3ccc(C)cc3)Nc3ncnn32)cc1 (configuration not stated) | 0.32%
25 | CC1CCCC(C)N1CCCNC(=O)c1cc2c(=O)n(C)c3ccccc3c2n1C (configuration not stated) | 1.45%
26 | N=c1oc2ccccc2cc1C(=O)N/N=C/c1ccccc1 | -3.5%
27 | O=C(CCN1C(=O)c2ccccc2C1=O)Nc1ccncc1 | 13.3%
28 | CCCn1nnnc1NC(=O)COc1ccc(Cl)cc1C | 4.96%
29 | C=CCNC(=O)c1sc(SC)cc1-c1ccc(Cl)cc1 | 11.2%
30 | CC(C)(C)Cc1nnc(NC(=O)c2cc(-c3ccccc3)nc3ccccc23)s1 | 9.13%
31 | CC(C)C(NS(=O)(=O)c1cccs1)C(=O)Nc1nc(C(C)(C)C)cs1 (configuration not stated) | 16.8%
32 | O=C(NCN1CCN(CCO)CC1)c1cnccn1 | -5.66%
33 | CSCc1cc(N(C)C)nc(SCc2ccc(Cl)cc2Cl)n1 | 15%
34 | CCC(=O)c1ccc(OCC(O)CN2CCN(c3cccc(C(F)(F)F)c3)CC2)cc1 (configuration not stated) | 38.7% (active)
35 | CCCSc1nsc(N)n1 | 3.53%
36 | COc1ccccc1N1CCN(CCCCOc2ccc(F)cc2)CC1 | -0.55%
37 | CCOc1ccc(N=C2SC(C(=O)O)CC(=O)N2C)cc1 (configuration not stated) | -1.43%
38 | Cc1cccc(N2CCN(C(c3ccccc3)c3nnnn3CC3CCCO3)CC2)c1C (configuration not stated) | 44.4% (active)
39 | CCOC(=O)N1CCN(c2c(NCCCN3CCCC(C)C3)c(=O)c2=O)CC1 (configuration not stated) | -0.16%
40 | Brc1ccc(C2=CC(c3ccco3)n3ncnc3N2)cc1 (configuration not stated) | 19.2%
41 | O=C(Cn1ccc([N+](=O)[O-])n1)NCc1cccs1 | 18.9%
42 | CCOC(=O)N1CCN(C(=O)c2cc3c(-c4ccc(Cl)cc4)nn(C)c3s2)CC1 | 22.3%
43 | CCN(CC)c1ccc(NC(=O)c2ccc(Cl)nc2)cc1 | 17.1%
44 | Cc1ccc(C(=O)Nc2ccccc2C(=O)NC2CCCCC2)cc1S(=O)(=O)N1CCOCC1 | 36.2% (active)
45 | O=C(CCC(=O)c1cccs1)NCc1ccccc1 | -10%
46 | COc1c(C)cccc1C(=O)Nc1cc(Cl)ccc1N1CCOCC1 | 87.2% (active)

Row | SMILES | inhibition
47 | O=C(N/N=C/c1ccc(O)c(O)c1)C1c2ccccc2Oc2ccccc21 | 2.52%
48 | O=C1CCN(C(=O)Nc2ccccc2)N1 | 1.84%
49 | N=c1c2c(-c3ccccc3)c(-c3ccccc3)oc2ncn1Cc1ccco1 | 26.2%
50 | Cc1ccccc1-c1nc(CS(=O)(=O)CC(=O)N2CCc3ccccc3C2)c(C)o1 | 30.9% (active)
51 | COc1ccc(C)cc1NC(=O)c1[nH]c(C)c(C(C)=O)c1C | 55% (active)
52 | NC(=O)C1(N2CCCCC2)CCN(C2CC(=O)N(Cc3ccc(N4CCCC4=O)cc3)C2=O)CC1 (configuration not stated) | 10.8%
53 | CCOc1ccccc1C1C(C(=O)OC)=CN(C)C=C1C(=O)OC | 11.7%
54 | Cc1cc(C)nc(NC(=O)Nc2ccccc2C(F)(F)F)n1 | 34.3% (active)
55 | CCN(CC)C(=O)CCC(=O)Nc1ccc(C(=O)OC)cc1 | 1.42%
56 | Cc1cc(C)n(C(=O)c2ccc(C)c(S(=O)(=O)N3CCOCC3)c2)n1 | 11.4%
57 | CN(C)c1ccc(NC(=S)N(CCc2ccccc2)C2CC(=O)N(c3c(Cl)cccc3Cl)C2=O)cc1 (configuration not stated) | 5.66%
58 | CCCSc1nc2c(c(=O)n(C)c(=O)n2C)n1Cc1ccc(C)cc1 | 51.8% (active)
59 | O=C1Nc2cc(Cl)c(Cl)cc2N(O)N1c1cc(Cl)cc(Cl)c1 | 33.2% (active)
60 | CCc1ccc(CNC(=O)CCc2nc(-c3cccs3)no2)cc1 | 7.1%
61 | Cc1oc(-c2ccccc2F)nc1CS(=O)(=O)CC(=O)NCCCN(C)C1CCCCC1 | 13.5%
62 | Cc1ccc(NC(=O)COc2ccc(-n3ccnc3)cc2)cc1Cl | 34.5% (active)
63 | CCOc1cc2[nH]c(=S)n(CCCN3CCCC3=O)c(=O)c2cc1OCC | 35.1% (active)
64 | COc1cc(SC)ccc1C(=O)NCCOc1ccccc1Cl | 28.9%
65 | CCOC(=O)N1CCN(C(=O)C2CCN(c3ncnc4c3sc3cccc(F)c34)CC2)CC1 | 2.07%
66 | Cc1nn(C)cc1C(=O)NNC(=S)Nc1ccc(Cl)cc1 | 2.4%
67 | CC(=O)Nc1ccc(N2C(=O)C3C4CC(=O)C(c5ccccc54)C3C2=O)cc1 (configuration not stated) | -8.39%
68 | Cc1noc(C)c1COC(=O)c1cc2ccccc2cc1O | 19.3%
69 | O=C1CC(c2ccccc2)C(=O)N1c1cccc(O)c1 (configuration not stated) | 47.5% (active)

Row | SMILES | inhibition
70 | Cc1ccc(Oc2ccc(N)cc2)cc1 | 28.3%
71 | Cc1ccc(-c2noc(CSc3nnc(-c4cccs4)n3C)n2)cc1 | 5.22%
72 | CCOC(=O)c1sc2nc(SC)nc(-c3ccccc3)c2c1N | -7.15%
73 | O=C(CCN1C(=O)c2ccncc2C1=O)Nc1ccc2c(c1)OCCO2 | 30.7% (active)
74 | Cc1cc(C(F)F)n2nc(C(=O)Nc3ccc(S(=O)(=O)NC45CC6CC(CC(C6)C4)C5)cc3)nc2n1 | 2.49%
75 | COC(=O)c1ccccc1OCC(=O)N1CCN(c2ccc(Cl)cc2)CC1 | 13.6%
76 | O=C(NC1=NCCS1)[C@H](Cc1ccccc1)N1C(=O)c2ccccc2C1=O | -1.98%
77 | CN(C)/C=C(\C#N)C(=O)c1cccnc1Oc1ccc(F)cc1F | 2.7%
78 | Cc1cc2ccccc2n1CCNC(=O)COc1ccc2ccccc2c1 | 44.7% (active)
79 | Cc1cccc(C(=O)Nc2ccccc2-c2nnn(CC(=O)Nc3ccc4c(c3)OCCO4)n2)c1 | 6.95%
80 | Nc1ccc(-c2sc(N)nc2-c2ccccc2)cc1 | 2.78%
81 | O=C(NCc1ccc2c(c1)OCO2)C12CC3CC(CC(C3)C1)C2 | 9.12%
82 | Cc1cc(C)cc(OCC(=O)Nc2nc3ccc([N+](=O)[O-])cc3s2)c1 | 11.7%
83 | O=c1c(-c2ccccc2)coc2c(CN3CCOCC3)c(O)ccc12 | 10.4%
84 | CC(C)(C)c1cc2cccnc2n1Cc1ccccc1 | 7.46%
85 | O=C(CSc1nc2ccccc2o1)N1c2ccccc2Sc2ccc(Cl)cc21 | 17%
86 | Cc1cc(C)c(NC(=O)CS(=O)CC(=O)Nc2cccnc2)c(C)c1 (configuration not stated) | -5.42%
87 | CCOC(=O)c1nnn(-c2nonc2-n2cccc2)c1CN1CCOCC1 | -2.3%
88 | COc1ccc(COC(=O)c2n[nH]c3ccccc23)cc1F | 37.5% (active)
89 | COc1cc(/C=N/O)cc(Br)c1OCc1cccc(Cl)c1 | 68% (active)
90 | CCOC(=O)c1[nH]c2ccccc2c1N=C(C)N(CC)CC | -8.42%
91 | Cc1nnc(SCC(=O)N2CCN(c3ccccc3)CC2)n1-c1ccccc1 | 2.49%
92 | CCOc1[nH]n(-c2ccc(Cl)cc2)c(=O)c1C=Nc1ccc(O)cc1 | 1.52%
